CYP2C19 activ: cytochrome P450 2C19 (human) activation; AID 1025; P33261; 96,000 tested, under 10 active; recombinant CYP2C19, luciferin-H EGE luminescence; hits give high values; 0 = fully inhibited enzyme, 1 = untreated enzyme; activation factor at 5 µM;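 active means activation factor of at least 2 at 5 µM in the primary screen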;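 further: 0 = wells with 2.5 mM tranylcypromine and 1 = vehicle-only wells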
CYP2C9 act: activators of human CYP2C9 | activation factor at 5 µM | AID 1024 | P11712 | recombinant CYP2C9, luciferin-H conversion, luminescence; hits give high values; factor 1 = untreated enzyme, 0 = blocked | 96,000 tested, 1.4% active;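 active means activation factor of 2 or more for CYP2C9 at a 5 µM dose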;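 further: 0 = sulfaphenazole-blocked wells and 1 = vehicle-only wells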
Target sequence (P11712 whole entry, looked up): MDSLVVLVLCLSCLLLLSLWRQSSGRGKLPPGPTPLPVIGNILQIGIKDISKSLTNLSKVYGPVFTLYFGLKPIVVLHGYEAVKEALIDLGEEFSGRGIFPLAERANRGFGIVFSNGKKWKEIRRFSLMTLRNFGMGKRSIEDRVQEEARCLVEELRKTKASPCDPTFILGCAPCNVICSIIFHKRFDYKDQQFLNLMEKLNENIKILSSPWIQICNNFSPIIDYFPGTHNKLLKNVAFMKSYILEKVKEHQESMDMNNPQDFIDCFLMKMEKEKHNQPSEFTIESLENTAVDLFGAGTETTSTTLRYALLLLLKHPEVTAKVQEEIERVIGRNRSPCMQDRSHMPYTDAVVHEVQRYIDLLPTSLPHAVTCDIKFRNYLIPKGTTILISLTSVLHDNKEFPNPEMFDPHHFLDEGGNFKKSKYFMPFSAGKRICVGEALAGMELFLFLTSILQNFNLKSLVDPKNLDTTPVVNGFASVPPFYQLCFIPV
CYP2C9 inhib: human CYP2C9 inhibition; CYP2C9 Supersomes, luciferin-H conversion, luminescence; inhibition, % at 5 µM; 96,000 tested, 20% active; AID 777;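 active means blocking of liver enzyme CYP2C9 beyond about 50% at 5 µM, limit read from the data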
CYP2C19 inhib: human CYP2C19 inhibition | P33261 | CYP2C19 Supersomes, luciferin-H EGE luminescence, 30 min | inhibition, % at 5 µM | 96,000 tested, 21% active | AID 778;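 active means CYP2C19 inhibition above a set limit at 5 µM in the primary screen, cut at about 50% in these data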;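 further: plate controls were negative control wells for no effect and 2.5 mM tranylcypromine positive control for full effect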
Measles CPE: protection of cells from measles virus | Measles virus-infected cells, CPE protection, absorbance | protection (pct of control), % at 4 µM | 140,000 tested, 1.5% active | AID 841; in the data active means protection mostly above about 24%, no sharp cut-off; inactive means mostly below about 26%
* = called active by the depositor. A selection: hits, their analogues and other compounds. The true share with any hit is near 22%.

Screening Cc1ccc(CS(=O)(=O)CCC(=O)NCCCOC(C)C)cc1 returned CYP2C19 activ 1.1, CYP2C9 act 0.9, CYP2C9 inhib 10, CYP2C19 inhib -5 and Measles CPE 11.
For CC(/C=N/n1c(-c2cc(C)[nH]n2)n[nH]c1=S)=C\c1ccccc1 the results were Measles CPE 21.
For Cc1cc(N2CCN(c3ccccc3)CC2)n2cc(-c3ccccc3)nc2n1 the results were CYP2C19 activ 0.5, CYP2C9 act 0.6, CYP2C9 inhib 44, CYP2C19 inhib 49 and Measles CPE 4.
`O=c1ccc2ccc(Oc3ccc([N+](=O)[O-])cc3[N+](=O)[O-])cc2o1` gave Measles CPE 9.
COC(=O)c1[nH]c2ccccc2c1NC(=O)C(C)N1CCN(C(=O)c2ccco2)CC1 (configuration not stated) was read as CYP2C19 activ 0.9, CYP2C9 act 0.7, CYP2C9 inhib 25, CYP2C19 inhib 11 and Measles CPE 2.
Cc1ccnc(NS(=O)(=O)c2ccc(NC(=O)C34CC5CC(CC(C5)C3)C4)cc2)n1 was read as CYP2C19 activ 1, CYP2C9 act 0.9, CYP2C9 inhib 12, CYP2C19 inhib -4 and Measles CPE 19.
For Cn1c(=O)cc(SCC(=O)N2CCN(c3ccccn3)CC2)c2ccccc21 the results were CYP2C19 activ 0.8, CYP2C9 act 0.4, CYP2C9 inhib 62*, CYP2C19 inhib 15 and Measles CPE 7.
Screening CCCC(=O)Nc1ccc(S(=O)(=O)N2CCOCC2)cc1 returned Measles CPE 23.
NC(=O)C1CCN(c2oc(-c3ccccc3F)nc2S(=O)(=O)c2ccc(Cl)cc2)CC1 was read as CYP2C19 activ 0.5, CYP2C9 act 0.7, CYP2C9 inhib 29, CYP2C19 inhib 52* and Measles CPE 12.
COc1ccc(N2C(=O)C(Cl)=C(N3CCCC3)C2=O)cc1 was read as CYP2C19 activ 0.7, CYP2C9 act 0.9, CYP2C9 inhib 6, CYP2C19 inhib 34 and Measles CPE 4.
`CCOC(=O)C1C(c2cc(OC)c(OC)c(OC)c2)NC(=S)NC1(O)C(F)(F)F` (configuration not stated) gave CYP2C19 activ 0.8, CYP2C9 act 1, CYP2C9 inhib 2, CYP2C19 inhib 17 and Measles CPE 11.
CCOc1ccc(Cn2c(=O)oc3ccc(C)cc32)cc1OC was read as CYP2C19 activ 0.4, CYP2C9 act 0.6, CYP2C9 inhib 39, CYP2C19 inhib 64* and Measles CPE 7.
Screening Cc1ccc(NC(=O)c2ccc(CNS(=O)(=O)c3cccc(C(F)(F)F)c3)cc2)cc1 returned CYP2C19 activ 1, CYP2C9 act 1, CYP2C9 inhib 3, CYP2C19 inhib 2 and Measles CPE 1.
`COCCNC(=O)CN(c1cccc(OC)c1)S(=O)(=O)c1ccc(C)cc1` gave CYP2C19 activ 0.2, CYP2C9 act 0.6, CYP2C9 inhib 40, CYP2C19 inhib 76* and Measles CPE 15.
For O=C(COc1ccc(Cl)cc1)NCCCn1ccnc1 the results were CYP2C19 activ 0, CYP2C9 act 0.1, CYP2C9 inhib 90*, CYP2C19 inhib 99* and Measles CPE 7.
Cc1cccc(-c2noc(CCC(=O)Nc3ccccc3)n2)c1 was read as CYP2C19 activ 0.1, CYP2C9 act 0.3, CYP2C9 inhib 75*, CYP2C19 inhib 92* and Measles CPE 9.
For Cc1cccc2sc(NC(=O)C3CCN(S(=O)(=O)c4cc([N+](=O)[O-])ccc4Cl)CC3)nc12 the results were Measles CPE 16.
For COc1ccc(NC(=O)CCCn2c(=O)[nH]c3ccccc3c2=O)cc1 the results were CYP2C19 activ 0.5, CYP2C9 act 0.1, CYP2C9 inhib 89*, CYP2C19 inhib 53* and Measles CPE 17.
For Clc1ccc(CSc2ncccn2)cc1 the results were CYP2C19 activ 0.9, CYP2C9 act 1.1, CYP2C9 inhib -7, CYP2C19 inhib 12 and Measles CPE 23.
Screening COc1ccccc1N1C(=O)CCC1(C#N)c1ccc(Br)cc1 (configuration not stated) returned CYP2C19 activ 0.4, CYP2C9 act 0.3, CYP2C9 inhib 69*, CYP2C19 inhib 59* and Measles CPE 3.
`Cc1cc(Br)ccc1OCC(=O)N(Cc1nc(-c2ccccc2)no1)C(C)C` gave CYP2C19 activ 0.7, CYP2C9 act 0.6, CYP2C9 inhib 38, CYP2C19 inhib 28 and Measles CPE 8.
Screening N#CC1=C2SCN(c3ccccc3)CN2C(=O)CC1c1c(Cl)cccc1Cl (configuration not stated) returned CYP2C19 activ 0.9, CYP2C9 act 0.1, CYP2C9 inhib 88*, CYP2C19 inhib 15 and Measles CPE 19.
N#Cc1cc2c(nc1SCc1ccncc1)CCC2 was read as CYP2C19 activ 0, CYP2C9 act 0.1, CYP2C9 inhib 87*, CYP2C19 inhib 100* and Measles CPE 5.
`COc1cccc(/C=N/n2c(N)nc3ccccc32)c1OC` gave CYP2C19 activ 0.7, CYP2C9 act 0.8, CYP2C9 inhib 19, CYP2C19 inhib 31 and Measles CPE 6.
CCCCCOC(=O)Cc1c(O)c2ccccc2n(C)c1=O was read as CYP2C19 activ 0.2, CYP2C9 act 0.6, CYP2C9 inhib 44, CYP2C19 inhib 79* and Measles CPE 7.
Screening CC(C)C(=O)Nc1nnc(CCN2CCOCC2)s1 returned CYP2C19 activ 1.2, CYP2C9 act 1.2, CYP2C9 inhib -15, CYP2C19 inhib -17 and Measles CPE 0.
`C=CCn1c(Cc2cccc3ccccc23)n[nH]c1=S` gave Measles CPE 11.
Cc1ccc(S(=O)(=O)c2c(C)cc(C)nc2Cl)cc1 was read as CYP2C19 activ 0.1, CYP2C9 act 1.7, CYP2C9 inhib -70, CYP2C19 inhib 94* and Measles CPE 6.
Screening CSc1nc2ccccc2n1CC(=O)Nc1cc(C(F)(F)F)ccc1N1CCOCC1 returned CYP2C19 activ 0.1, CYP2C9 act 0, CYP2C9 inhib 97*, CYP2C19 inhib 87* and Measles CPE 25.
For Nc1nnc(CC(=O)N/N=C/c2ccc(-c3ccccc3)o2)s1 the results were Measles CPE 20.
Screening COC(=O)CC1Oc2ccc(C)cc2NC1=O (configuration not stated) returned CYP2C19 activ 0.8, CYP2C9 act 0.9, CYP2C9 inhib 13, CYP2C19 inhib 25 and Measles CPE 7.
Screening Cc1cccc(OCC(=O)NC(=S)Nc2ccc(S(=O)(=O)NC3CCCCC3)cc2)c1 returned CYP2C19 activ 0.7, CYP2C9 act 0.1, CYP2C9 inhib 93*, CYP2C19 inhib 29 and Measles CPE 5.
`O=C(c1ccco1)N1CCN(C(c2ccccc2Cl)c2nnnn2Cc2ccco2)CC1` (configuration not stated) gave CYP2C19 activ 0.9, CYP2C9 act 0.7, CYP2C9 inhib 27, CYP2C19 inhib 10 and Measles CPE 26.
`c1ccc(CNc2nc3ccccc3n3cnnc23)cc1` gave CYP2C19 activ 0.7, CYP2C9 act 0.8, CYP2C9 inhib 20, CYP2C19 inhib 28 and Measles CPE 3.
Screening Cc1cc(NC(=O)CSc2nnc(Cc3ccccc3)o2)no1 returned CYP2C19 activ 1.1, CYP2C9 act 0.9, CYP2C9 inhib 6, CYP2C19 inhib -9 and Measles CPE 3.
